TDP1 cell CPT = DT40-hTDP1 cell growth loss with CPT. chicken DT40 Tdp1-/-;hTDP1 cells + 20 nM CPT, ATP luminescence, 48 h. Potency, µM (series often up to 46.2 µM), without a hit: top-dose activity change, negative = growth inhibition, most hits filed as inhibitors. hit rate 12% among 420,000. AID 686979; note: potency is the fitted concentration of half-maximal effect; nearly all actives have a fitted effect of over 55% in size
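Chicken DT40 Tdp1-/- cells stably complemented with human TDP1 were seeded at 400 cells/well in medium containing 20 nM camptothecin, exposed to pin-transferred compounds, and grown at 37 °C for at least 48 hr. Viability was read as ATP luminescence.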
Six1-Eya2 inh = blocks human Six1 binding to Eya2. hit rate 0.56% among 360,000. AlphaScreen GST-Six1/His-Eya2 binding, biochemical; hits give low values. activity change, % (test concentration not listed). AID 651725; in the data active = activity change below about -65%; inconclusive = mostly about -30% to -63%
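AlphaScreen luminescence read after one hour at 37 °C in darkness. Pin-transferred compounds met GST-Six1 and His-Eya2 protein (5X stock 250 nM/500 nM) plus glutathione donor and Ni-chelate acceptor beads (5X, 50 ug/mL).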
IL1B secr inh = inhibitors of inflammasome signaling (IL-1 beta secretion) | THP-1 LPS/ATP IL-1B secretion, AlphaLISA, 16 h; hits give low values | activity change, % at 57.5 µM | hit rate 4.7% among 360,000; in the data active = activity change below about -50%; inconclusive = mostly about -30% to -49%
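Secreted IL-1B measured by AlphaLISA bead assay after 16 h compound exposure of THP-1 cells; compounds (final up to 57.5 uM) added 1 h before LPS (250 ng/mL) and ATP (1.25 mM) stimulation; lower signal means less secretion.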
CtBP-E1A blk = inhibitors of CtBP/E1A interaction; AlphaScreen GST-E1A/His-CtBP binding, 1536-well; hits give low values; activity change, % (test concentration not listed); hit rate 0.49% among 340,000; AID 651724; in the data active = activity change below about -65%; inconclusive = mostly about -30% to -63%
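Steps: dispense buffer (Tris pH 8.0, NaCl 300 mM, TCEP 1 mM, BSA, Tween 20); add 5X protein mix (GST-E1A, His-CtBP, 125 nM each); pin 23 nL compound; 2 h at 37 °C, dark; add 5X beads (50 ug/mL); 1 h; read.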
DT40 TDP1 no CPT = qHTS for Inhibitors of human tyrosyl-DNA phosphodiesterase 1 (TDP1): qHTS in cells in absence of CPT. DT40 Tdp1-/- hTDP1 cells, no CPT, ATP luminescence, 48 h. Potency, µM (doses to about 46.2 µM), inactives show top-dose activity change, negative = growth inhibition, usual class: inhibitors. hit rate 15% among 420,000. AID 686978, 2013; note: potency is the fitted concentration of half-maximal effect; nearly all actives have a fitted effect of over 55% in size
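Growth of hTDP1-complemented DT40 Tdp1-knockout cells is measured by ATP luminescence after at least 48 hr compound exposure at 37 °C, with DMSO substituting for the 20 nM CPT used in the parallel screen.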
TDP1 block = TDP1 (human) enzyme inhibition; recombinant TDP1, AlphaScreen DNA substrate cleavage; Potency, µM (titrated, usually from 130 µM), without a hit: at the highest dose activity change, negative = inhibition, hits mostly inhibitors; hit rate 0.28% among 350,000; note: potency is the fitted concentration of half-maximal effect; nearly all actives have a fitted effect of over 40% in size
Target sequence (Q9NUW8 whole entry, looked up): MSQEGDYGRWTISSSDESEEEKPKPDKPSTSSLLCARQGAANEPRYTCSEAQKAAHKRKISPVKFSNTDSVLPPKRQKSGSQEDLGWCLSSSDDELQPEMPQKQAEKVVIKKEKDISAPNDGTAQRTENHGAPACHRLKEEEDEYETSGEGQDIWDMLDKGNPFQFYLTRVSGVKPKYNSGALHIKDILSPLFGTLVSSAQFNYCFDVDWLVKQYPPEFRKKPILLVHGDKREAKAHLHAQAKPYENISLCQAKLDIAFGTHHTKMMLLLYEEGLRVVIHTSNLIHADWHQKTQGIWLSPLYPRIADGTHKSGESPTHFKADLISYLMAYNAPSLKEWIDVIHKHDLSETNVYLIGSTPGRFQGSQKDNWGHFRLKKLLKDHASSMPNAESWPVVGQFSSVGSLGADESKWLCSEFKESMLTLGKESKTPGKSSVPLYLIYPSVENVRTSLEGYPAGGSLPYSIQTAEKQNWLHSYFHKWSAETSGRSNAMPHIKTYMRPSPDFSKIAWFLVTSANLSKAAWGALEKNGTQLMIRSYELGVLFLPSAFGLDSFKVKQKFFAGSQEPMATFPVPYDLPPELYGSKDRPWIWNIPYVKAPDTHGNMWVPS
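Signal: AlphaScreen proximity between streptavidin donor and anti-FITC acceptor beads on intact substrate. Reaction: Tdp1 1 nM, substrate 15 nM final, 5 min RT after 15 min compound preincubation.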
* marks the source's active call; other numbers are inactive results; ? = inconclusive; . = not tested or not shown. Sampled rows, rich in hits. Any-hit rate of the full collection: about 18%. Unless noted, calls come from the whole dose curve; as a rule, active = well fitted curve in the direction sought with a large enough effect; inconclusive = small, poorly fitted or top-dose-only effect, or another doubt; inactive = no such curve, though single readings can be large; an effect the other way counts as inactive or inconclusive. % is set by controls: 0 for no effect and ±100 for the full control effect.

SMILES | TDP1 cell CPT | Six1-Eya2 inh | IL1B secr inh | CtBP-E1A blk | DT40 TDP1 no CPT | TDP1 block
Cc1cccc(C)c1OC(=O)CSc1nnc(-c2cccs2)o1 | 0% | . | . | . | 4% | 6%
Cc1sc2ncnc(SCC(=O)NC(=O)NCc3ccco3)c2c1C | -13% | -4 | 5 | 1 | -10% | 45µM*
CN1CCN(S(=O)(=O)c2cccc(C(=O)Nc3sccc3C(N)=O)c2)CC1 | -4% | -77* | -19 | -80* | -5% | -1%
CC(Cl)C(=O)NN=C(c1ccccc1)c1ccccc1 (stereo not given) | ? | 13 | -22 | -2 | -23% | -3%
Cc1ccc(C)c(N(C)C(=O)c2coc(=O)c3ccccc23)c1 | ? | 2 | 1 | 10 | 23µM* | 5%
NC(=O)CC(NC(=O)c1ccccc1)c1ccc(N2CCC(N3CCCC3)CC2)c([N+](=O)[O-])c1 (stereo not given) | -18% | 3 | 19 | 5 | 0% | .
Cn1c(=O)c2c(nc3n2CCS3)n(C)c1=O | -13% | -1 | -8 | 0 | -13% | 5%
CN1CCCN(C(=O)c2cc(-c3cccc4ccccc34)nc3ccccc23)CC1 | 16µM* | -7 | -63* | -7 | 21µM* | .
O=C(O)c1c2c(nc3ccc(S(=O)(=O)N4CCC(C(=O)NCc5ccccc5)CC4)cc13)CCCC2 | 4% | -73* | 0 | -23 | -3% | .
COc1cccc(C(=O)NCCSc2c(C)[nH]c3ccccc23)c1OC | ? | -12 | -22 | -6 | ? | 6%
Cc1ccc2c(n1)sc1c(-c3ccccc3)c(C#N)c(N)nc12 | -9% | 7 | 7 | 11 | -25% | 1%
CC(=O)Nc1ccc2nc(SCc3ccccc3)sc2c1 | -27% | . | . | . | ? | -4%
COc1ccc(CNC(=O)c2[nH]c(C(F)(F)F)nc2-c2ccccc2)cc1 | -8% | -6 | 18 | -1 | ? | .
COc1cc(OC)c2ccc(=O)oc2c1C(CC(=O)N1CCCC1)c1ccc(N(C)C)cc1 (stereo not given) | ? | -11 | -4 | -5 | ? | 13%
COc1ccc(CN2CCC2(C)C(=O)NCCNC(C)=O)c2ccccc12 (stereo not given) | 8% | 11 | 18 | 4 | 1% | .
CC(=O)Oc1ccc(Cl)cc1/C=C/c1ccc2ccccc2n1 | ? | 24 | -2 | 0 | 29µM* | .
O=C(N/N=C/c1ccccn1)c1cc(-c2ccc3ccccc3c2)n[nH]1 | ? | ? | 34 | -2 | ? | .
COc1ccc(NC(=O)C(=O)NCCN2CCN(C(=O)C(c3ccccc3)c3ccccc3)CC2)cc1 | ? | -5 | -29 | -7 | ? | 8%
CN(Cc1cnn(-c2ccc(F)cc2)c1)C(=O)[C@H]1O[C@@H](n2cnc3c(N)ncnc32)[C@H](O)[C@@H]1O | -11% | 2 | 13 | 2 | -1% | .
COc1ccccc1C(=O)NCCSc1c(C)[nH]c2ccccc12 | 16µM* | . | . | . | 23µM* | 3%
O=C(NC(CSCc1ccccc1)C(=O)N/N=C/c1ccc(O)cc1O)c1ccc([N+](=O)[O-])cc1 (stereo not given) | 7.1µM* | ? | 113 | ? | 4.5µM* | 11%
COc1ccc2cc(C(=O)N3CCN(c4ccccc4OC)CC3)[nH]c2c1 | ? | -8 | 20 | -13 | -28% | .
OC(Cc1ccnc2ccccc12)C(Cl)(Cl)Cl (stereo not given) | ? | 8 | 8 | 6 | 10µM* | .
COc1ccc(N(CC(=O)Nc2cccc(N(C)S(C)(=O)=O)c2)S(=O)(=O)c2ccccc2)cc1Cl | 10µM* | 0 | -1 | . | 21µM* | 3%
